Laboratory results from PubChem BioAssay AID1508600 (Functional Genomics Laboratory (NCATS/FGL), 2020).
In all, about 53,000 sequences went through this assay and about 3,700 (7%) were called active. The entries come from a sample that favours actives as a whole. Values without a mark were called inactive.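 How the source made its calls: active means gene knockdowns whose robust z-score for IL-1 alpha signal is at least 2 or at most -2, so actives lie on both sides; inactive means the rest.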

Test: Components of the Cytosolic LPS Sensing Pathway: Gene Identification via Genome-wide siRNA Screen;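 further: robust z of the log signal after scaling to non-targeting control siRNA wells of the plate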
Conditions: RAW264.7 macrophages, IL-1a HTRF, actives lie on both sides, screened at 100 nM (by protocol), cells primed 5 h with Pam3CSK4 first
How it was run: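 Knockdown: 100 nM siRNA, 48h, RAW264.7. Stimulation: Pam3CSK4 5 h, then LipidA via TransIT-TKO 24 h. Output: supernatant IL-1a HTRF, negative-control-normalized, log robust z-score; viability by CellTiter-Glo.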
In the case of GGUAAUGUUCUCCUUUGAATT against Dok1, the z-score was 4.89 (active).
With GGCAAGAAACAGUCAUAAGTT against Eps8l3 the z-score was 0.404.
In the case of GGAAAUUCACACAGAUGAATT against Mtmr12, the z-score was -1.27.
With GGAGCAGAAAGAAAUUUCCTT against Gpa33 the z-score was 0.48.
With CGCAAGAUCCUCAAACGAGTT against Proc the z-score was -0.358.
Work on CCUUGUGUAUGAAAUACUUTT against Taf1b yielded a z-score of -0.282.
With GGCCAUUGCCUCUUCUACUTT against Plekha4 the z-score was -0.225.
For GGACACAGAUAGAAAUACUTT against Glo1, the z-score was 2.73 (active).
For CCGGGAAACCAACAAAUCATT against Rbmxl1, the z-score was 2.19 (active).
For GGUGGAUGAGUUGUUCCUUTT against Adck5, the z-score was 0.637.
In the case of “GGUUGUUCUUAACAUAACCTT against Ginm1”, the z-score was 0.0306.
With GGAUGAAAUCGCCAUAUGUTT against Snrnp48 the z-score was -1.89.
Sequence GGACAAGCUCCAAAACAACTT against Srsf4 has a z-score of -0.292.
With GGAAAUCUACGAUUUCUAATT against Cyria the z-score was 2.55 (active).
For GGAAAGAAGGUGAACAACATT against Phax, the z-score was 1.96.
With GGAAUAAUUGGUGUUAAAGTT against Hnrnpk the z-score was 0.346.
Sequence GGCCUUUGAGGUCUACAUATT against Icam2 has a z-score of 0.323.
In the case of GGCUUUGGACUGUAUGACCTT against Ccdc159, the z-score was -0.923.
For “GCUUACUAAUGCGGAUUACTT against 5330438D12Rik”, the z-score was -2.41 (active).
With GGAGGAGACUCAGCAGAUUTT against Gzmn the z-score was 2.29 (active).
With GGUGGUUAGAUCUUACGCUTT against Tmem184a the z-score was 4.37 (active).
For GGUGACAAAAAGUCAAAGATT against Dis3l2, the z-score was -0.542.
Sequence GGGAUUGUAUGAGUGCACATT against Coa4 has a z-score of 0.657.
Work on GGUCCAGAGGAUGAACAGATT against Crcp yielded a z-score of 0.551.
GGCUUCCAAGCCUAAAGCUTT against H1f3 gave a z-score of -0.266.
GCUGCUAAUAUCAAUAACGTT against Prf1 showed a z-score of -0.809.
CCUCCACUUCGUGAGCGAATT against Xxylt1 showed a z-score of -1.25.
GGGUCACGGGAACUCAAAATT against Mlf1 gave a z-score of -0.608.
For GCCUCUCAUUAGCAGUCAATT against Fbxl15, the z-score was -1.92.
For “GCACUUUAAAAGAAUCACUTT against Slc2a12”, the z-score was 2.11 (active).
Sequence CCCAGUUGCUGUUCUUGACTT against Defb40 has a z-score of 0.553.
GGAAUUUCACUAACCUUAGTT against Tert gave a z-score of 1.55.
GGCAAAGCACCUUUAUCUGTT against G430095P16Rik showed a z-score of -0.664.
In the case of CCAGAAGCCAUUAACUAUGTT against Lck, the z-score was -0.479.
GCGACUGACCUUCAAACUGTT against Piwil4 showed a z-score of 0.193.
Sequence GGAAUACCACAUGCUUUUGTT against Ldah has a z-score of -0.288.
In the case of GGAUCAUUGUUCUCUCAAGTT against Psmg2, the z-score was 0.186.
For CGGAAAAUCCUGCCUCCCUTT against S100pbp, the z-score was -0.36.
For GGACUUAUUUCUUUAAGGATT against Mmp17, the z-score was -0.567.
With GGUGCUAUUCAUCUGCACGTT against Lonp1 the z-score was -1.09.
With GCCUAUCACGAGCUAUGAUTT against Shkbp1 the z-score was -1.5.
In the case of GGAAGUUACUGUUGAGUAGTT against Olfr114, the z-score was 0.209.
For GGUAACAAACUACAUUUGCTT against Pcdhb16, the z-score was 2.7 (active).
For GGAACUGGACUUAUUCCACTT against Wnt5b, the z-score was 0.652.
GGUUCUUGCUGAGAGCAUGTT against Rft1 gave a z-score of 0.943.
Sequence GAUACAGAAUGUCUCAUCCTT against Olfr1128 has a z-score of 0.307.
In the case of GGAAUUGCACUUUUCCAAUTT against Phlda1, the z-score was 0.481.
In the case of GCUCUUGGGAUGGACGAUATT against Hmgcs1, the z-score was 4.73 (active).
For GGGACAAUGUACAUCUACUTT against Dnaaf6b, the z-score was -0.199.
GGGCCAAGUUCCGAAAGAATT against Dmbx1 showed a z-score of -0.443.
For GCAAGAUUGGAAUGCUCCATT against 3830403N18Rik, the z-score was 0.309.
Sequence GGACAGAUCUUUGAAGCAGTT against Vps18 has a z-score of -1.7.
GGCAGUGCUGGCAACAAAUTT against Hsd3b5 gave a z-score of -0.884.
With GGUCGUUAUCACUCUCUAUTT against Pkd1l3 the z-score was 3.34 (active).
Sequence CCUACGUGAUAUCCUUUUATT against Vrk1 has a z-score of 0.0128.
With GGUCAAUUAUGAAGAGUUUTT against Calm3 the z-score was 3.04 (active).
For GGAGUGACUCCUACAAAAUTT against Ms4a4b, the z-score was -2.01 (active).
For GGUAUAUCGCCUAAUCACUTT against Chd6, the z-score was -0.885.
GCUCAUGUUGCACUGGAAATT against Ulbp1 showed a z-score of 1.22.
For GGCGAAUGCGCUUCUGAUATT against BC053393, the z-score was 2.29 (active).
For GGCAACAGUAUUUAUGAAUTT against Sim2, the z-score was -0.45.
GGUUACGAAGAUUAAUGUGTT against Crk gave a z-score of 1.27.
In the case of CGUCUCCAUAGAUCUAGAUTT against Creb3, the z-score was -0.748.
In the case of GGAUGUAACUAGUAACUUUTT against Kcnn3, the z-score was 0.108.
With GGUUUUCUAGUUUGAGUUUTT against Atp1b2 the z-score was 1.29.
For GGUUCUGAACCAGCUGGAGTT against Chd3, the z-score was 2.72 (active).
With GGCCGGUGCCUUUUAUUCUTT against Spib the z-score was 3.26 (active).
Work on GCUACUUCGGGAAUUUUACTT against Ttc21a yielded a z-score of -1.16.
